Experimental data taken from PubChem BioAssay AID1903 (Southern Research Specialized Biocontainment Screening …, 2009).
About 1,200 (0.39%) of roughly 310,000 compounds were called active. No rule for the calls is given here. Not all results are given here. Results with a measured potency or affinity are listed apart.

target: Large T antigen (Simian virus 40) (UniProt P03070); experiment: SV40 large T antigen inhibitors, biochemical (AID 1903); conditions: SV40 large T antigen ATPase/helicase inhibition assay; at 20 µM; active compounds read high
Sequence (P03070 whole entry, looked up): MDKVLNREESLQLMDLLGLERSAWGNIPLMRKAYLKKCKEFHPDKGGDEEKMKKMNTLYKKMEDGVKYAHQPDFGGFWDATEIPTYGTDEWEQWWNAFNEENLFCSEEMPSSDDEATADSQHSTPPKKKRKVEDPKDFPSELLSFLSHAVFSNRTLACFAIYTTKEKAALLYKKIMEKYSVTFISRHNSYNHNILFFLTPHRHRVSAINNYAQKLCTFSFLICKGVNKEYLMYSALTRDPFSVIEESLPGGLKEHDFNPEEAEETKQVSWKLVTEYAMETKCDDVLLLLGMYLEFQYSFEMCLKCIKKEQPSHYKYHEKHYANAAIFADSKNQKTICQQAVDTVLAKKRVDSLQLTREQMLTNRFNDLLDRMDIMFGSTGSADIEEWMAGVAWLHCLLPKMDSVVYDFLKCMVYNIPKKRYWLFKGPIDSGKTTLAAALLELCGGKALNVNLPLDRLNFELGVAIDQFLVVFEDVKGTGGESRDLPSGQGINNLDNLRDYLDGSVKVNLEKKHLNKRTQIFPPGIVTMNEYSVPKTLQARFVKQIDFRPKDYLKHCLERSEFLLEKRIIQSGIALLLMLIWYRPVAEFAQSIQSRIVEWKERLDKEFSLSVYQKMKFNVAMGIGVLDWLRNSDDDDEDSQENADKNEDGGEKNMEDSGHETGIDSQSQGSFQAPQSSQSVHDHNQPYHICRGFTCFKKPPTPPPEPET

inhibition, inactive:
CC(Nc1c[nH]c(=O)[nH]c1=O)c1ccccc1 (stereo not given) 28.4%
N#CC1=C(N)N2C(=C(C#N)C13CCCCC3)SC1CCCCC12O (stereo not given) 2.16%
CCc1cc(Cn2nc(-c3ccccc3)cc2C(=O)NCc2ccccc2OC)on1 2.01%
COc1ccccc1CC(NC(C)=O)C(=O)N1CCN(C(=O)Nc2ccccc2Cl)CC1 (stereo not given) 11.4%
Cc1ccc(NC(=O)c2ccc3nsnc3c2)c(C)c1 3.08%
O=C(NC(C1CC1)C1CC1)C1CCC(=O)N(CCCN2CCCC2=O)C1 (stereo not given) 8.58%
FC(F)(F)c1cccc(Nc2nc(N3CCOCC3)nc(N3CCOCC3)n2)c1 6.77%
COc1ccc(/C=C2\CCC(C3CCCC3)C2=O)c(OC)c1OC (stereo not given) 15.3%
Cc1ccc(S(=O)(=O)Nc2ccc(Oc3cccnc3)nc2)cc1 9.11%
CC(=O)Nc1ccc(SC[C@H](c2ccccc2)N2CCN(CCc3ccccc3)CCC2=O)cc1 16.3%
COc1ccc(-c2nnc(-c3cc4ccccc4oc3=O)o2)cc1 -1.16%
O=C(C1CCCN(Cc2cccc(Cl)c2)C1)N1CCCCC1 (stereo not given) 2.11%
COc1cc(SC)ccc1C(=O)Nc1ncc(Cl)cc1Cl -2.54%
CNC(=S)N/N=C/c1cn(CCOc2ccc(OC)cc2)c2ccccc12 6.11%
Cc1c(CN(C)C)c2c(n1Cc1ccccc1)C(=O)c1ccccc1-2 2.92%
CCOc1cc(/C=N/n2cnnc2)cc(Br)c1O 23.3%
CCOc1cc(/C=N/n2c(C)nnc2C)ccc1O 27.2%
Clc1ccccc1Cn1nc(-c2ccccc2)nc1-c1ccccc1 1.23%
Cn1ccnc1SCC(=O)Nc1cc(C(F)(F)F)ccc1N1CCOCC1 7.01%
COC(=O)c1ccc2c(=O)n(-c3ccc(OC)cc3)c(=S)[nH]c2c1 6.42%
O=C(COC(=O)CCC1CCCC1)NCc1ccc(Cl)cc1 17.3%
COC(=O)c1cn(CCOc2ccccc2F)c2ccccc12 1.53%
O=[N+]([O-])c1cn(Cc2ccc(Cl)cc2)cn1 1.06%
CCOc1cc(/C=C2\C(=O)N(c3cccc(C(F)(F)F)c3)C(=O)c3ccccc32)ccc1O 9.18%
Cc1cccc(N2C(=O)/C(=C\c3ccc(C(=O)O)cc3)c3ccccc3C2=O)c1 36.5%
CC(C)c1nnc(NC(=O)c2cccnc2)s1 2.86%
OC1CCN(C(=S)Nc2ccc(Oc3ccccc3)cc2)CC1 -15.6%
O=C(Nc1ccccc1)NC1(C(=O)N2CCC(O)CC2)CCCCC1 4.76%
C/C(=N\NC(=O)C(C)Sc1ccccc1)C(C)(C)C (stereo not given) 17.5%
CC(CCc1ccc(O)cc1)NCc1ccc(Br)cc1 (stereo not given) 3.95%
OCCc1ccc(O)cc1 27%
N/C(=N\OC(=O)Cc1cccs1)c1cccc([N+](=O)[O-])c1 3.85%
COc1cc(Br)c(C2C(C#N)=C(N)Oc3n[nH]c(-c4cccnc4)c32)cc1OC (stereo not given) 18.6%
COc1cc(OC)cc(C2C(C#N)=C(N)Oc3n[nH]c(-c4cccnc4)c32)c1 (stereo not given) 16.8%
COc1cc(OC)c2c(c1)C(=O)OC2OC (stereo not given) 2.96%
CC(NC(=O)CS(=O)(=O)c1ccccc1)c1ccccc1 (stereo not given) 25%
O=C(c1ccc2ccccc2c1)N1CCCC1 0.92%
O=C(c1ccc2ncsc2c1)N1CCN(c2ccccc2Cl)CC1 11.3%
O=C(c1ccc2ncsc2c1)N1CCCCC1 18.2%
COc1ccc(-c2cccc(C(=O)N3CCOCC3)c2)cc1 9.81%
O=C(c1ccc2ccccc2c1)N1CCN(c2ccccc2)CC1 10.3%
O=C(c1cccc(-c2ccc(O)cc2)c1)N1CCN(c2ccc(F)cc2)CC1 1.57%
CCOC(=O)c1nn(-c2ccc(F)cc2)c(=O)cc1OCC(=O)N1CCN(c2ccccc2)CC1 5.17%
CCN(CC)C(=O)C[n+]1ccc(C(N)=O)cc1 4.68%
Fc1ccccc1/C=N/n1c(COc2ccccc2)n[nH]c1=S 6%
Cc1cc(Br)cc(Cl)c1OCC(=O)NC(=O)NCc1ccccc1 1.39%
CCN1C(=O)[C@H]2[C@@H](c3ccc(C)cc3)N3C(=O)N(c4ccc(C(F)(F)F)cc4)C(=O)[C@@]3(Cc3ccccc3)[C@H]2C1=O 4.67%
CC(C)C[C@H](NC(=O)CCn1nnc2ccccc2c1=O)C(=O)O 9.82%
O=C(O)CNC(=S)N(Cc1ccccc1F)C1CCCCC1 4.15%
O=C(Oc1ccc(-c2cnc3ccccc3n2)cc1)c1cccc([N+](=O)[O-])c1 3.96%
O=C(Oc1ccc(-c2cnc3ccccc3n2)cc1)c1cc([N+](=O)[O-])ccc1Cl 7.12%
COCC(C)NC(=O)c1noc2c1CCc1cc(OC)ccc1-2 (stereo not given) -0.97%
CCOc1ccc(NCc2cc3cc(OC)ccc3[nH]c2=O)cc1 28.1%
Cc1ccc2nc(-c3cccc(N)c3)[nH]c2c1 5.37%
Cc1ccc2nc(-c3ccccc3N)[nH]c2c1 -2.07%
CCOC(=O)c1c(S(=O)(=O)NCc2ccc(C)o2)c(C)n(C)c1C 2.28%
COc1ccc(OCC(=O)Nc2ccc(N3CCOCC3)cc2)cc1 12.4%
CC(C)c1ccc(CNc2ccc(N3CCOCC3)cc2)cc1 9.24%
c1cc(CNc2ccc(N3CCOCC3)cc2)ccn1 1.95%
COc1ccc(CCC(=O)Nc2ccc(N3CCOCC3)cc2)cc1 8.67%
COc1cccc2cc(C(=O)N(Cc3cccs3)CC3CCCO3)c(=O)oc12 (stereo not given) 5.05%
CCn1cc(C2=NC(c3ccccc3)CO2)c2ccccc21 (stereo not given) 14.4%
Cc1ccc(Sc2ncnc(N)c2[N+](=O)[O-])cc1 2.16%
CSc1nc(Cl)cc(Nc2ccccc2N)n1 22%
CNc1cc(Cl)nc(SC)n1 5.2%
CCNC(=O)O/N=C1\CCCCC1c1ccc([N+](=O)[O-])cc1[N+](=O)[O-] (stereo not given) 11.8%
O=C1NN(c2ccccc2)C(=O)/C1=C\c1coc2ccc(O)cc2c1=O 51.3%
N#C/C(=C\c1coc2ccccc2c1=O)C(N)=S 11.5%
COc1ccc(CCNC(=O)C/C(C)=N/NC(=O)C23CC4CC(CC(C4)C2)C3)cc1OC 5.44%
COc1ccc(NC(=O)CC2C(=O)N(Cc3ccco3)C(=S)N2C(C)C)cc1 (stereo not given) 12%
COc1ccc(-n2c(C)cc(/C=C3\SC(=S)N(Cc4ccco4)C3=O)c2C)cc1 2.87%
COC(=O)C1=C(C)N(Cc2ccco2)C(=O)/C1=C\c1ccc(N(C)C)cc1 3.05%
COC(=O)C1=C(C)N(Cc2ccco2)C(=O)/C1=C\c1ccc([N+](=O)[O-])cc1 31.3%
COc1ccc(N2C(=O)CC(c3cc(OC)c(OC)c(OC)c3)CC2=O)cc1 8.69%
COC(=O)c1nn(-c2nc(-c3ccc(OC)c(OC)c3)cc(C(F)(F)F)n2)cc1[N+](=O)[O-] 9.35%
O=C1NN(c2ccccc2)C(=O)/C1=C/c1ccc(Sc2ccc(Cl)cc2)o1 11.2%
O=C1NN(c2ccc(Cl)c(Cl)c2)C(=O)/C1=C/c1ccc(-c2ccccc2C(=O)O)o1 28.4%
Cc1ccc(Sc2ccc(/C=C3/C(=O)NN(c4ccccc4)C3=O)o2)cc1 20.1%
O=C1NN(c2cccc(Br)c2)C(=O)/C1=C/c1ccc(-c2cc([N+](=O)[O-])ccc2O)o1 38.2%
COC(=O)c1ccc(N2NC(=O)/C(=C/c3ccc(-c4ccc(Cl)c(C(=O)O)c4)o3)C2=O)cc1 37%
N=C1/C(=C\c2ccc(-c3cccc(Cl)c3)o2)C(=O)N=C2SC=C(c3ccccc3)N12 7.39%
COc1ccc(Sc2ccc(/C=C3\C(=O)NN(c4ccccc4)C3=O)o2)cc1 32.2%
N=C1/C(=C\c2ccc(-c3cc(Cl)cc(Cl)c3)o2)C(=O)N=C2SC=C(c3ccccc3)N12 -1.62%
COc1ccccc1N1CCN(CC(O)c2ccccc2)CC1 (stereo not given) -5.22%
CC(=O)Nc1nc2ccc(S(=O)(=O)N3CCCCC3)cc2s1 11.1%
CCSC1=NCCN1S(=O)(=O)c1ccc(NC(C)=O)cc1 4.92%
CN(C(=O)c1ccc2c(c1)CCN2S(C)(=O)=O)c1ccccc1 -0.23%
Cc1cc(C)c2c(=O)[nH]c(SCc3ccccc3C)nc2n1 1.53%
CCC(=O)Oc1ccc(C(=O)Nc2cccc(NC(=O)c3ccco3)c2)cc1 -2.07%
Cc1ccc(OCC(=O)Nc2ccc(F)cc2)c([N+](=O)[O-])n1 6.19%
Cc1ccc(NC(=O)C2CCN(S(=O)(=O)c3cnc[nH]3)CC2)cc1C 12%
COc1ccccc1OCC(=O)Nc1nonc1NC(=O)COc1ccccc1OC 11.7%
CC(=O)Nc1ccc(N2CC(C)(C)C2=O)cc1 14.5%
COc1ccc(F)cc1S(=O)(=O)N1CCCC(C)C1 (stereo not given) 4.43%
OCCC1CN(Cc2cccc(C(F)(F)F)c2)CCN1Cc1ccccc1 (stereo not given) 5.73%
